# From the antibiotic and cytotoxicity screens of Wong et al. (2023)
# The campaign covered roughly 39,000 compounds. About 3,300 (8.5%) were called active. This is one part of a sample in which actives are shown more often than they occur.
# Test system: HepG2
# Test: cytotoxicity call (relative viability < 0.9)
# Settings: 10 µM
row,Compound,cytotoxicity call
1,Cc1noc(C)c1S(=O)(=O)Nc1ccc2c(c1)CC(=O)N([C@@H](C)CO)C[C@@H](C)[C@@H](CN(C)Cc1ccc(-c3ccccc3)cc1)O2,inactive
2,Cc1ccc(S[C@]2(C(=O)NCC(C)C)CC(=O)N(Cc3ccccc3)[C@@H]2c2ccc(CO)cc2)cc1,inactive
3,C[C@@H]1CN([C@@H](C)CO)C(=O)c2cc(NC(=O)CCCN(C)C)ccc2O[C@H]1CN(C)S(=O)(=O)c1cccs1,inactive
4,O=c1ccc2c[nH][nH]c-2c1,inactive
5,CCC=CCC=CCC=CCC=CCC=CCCCC(=O)OCC [OMEGA-3-ACID ESTERS (EPA shown) ],inactive
6,C[C@@H]1CCCCO[C@H](CN(C)C(=O)Cc2ccccc2)[C@@H](C)CN([C@@H](C)CO)C(=O)c2cc(NC(=O)CCC(F)(F)F)ccc2O1,inactive
7,C[C@H](CO)N1C[C@H](C)[C@H](CN(C)Cc2ccc(C(F)(F)F)cc2)Oc2c(NC(=O)NC3CCCCC3)cccc2C1=O,inactive
8,C[C@@H]1CN([C@H](C)CO)C(=O)c2cc(NC(=O)Cc3ccccc3)ccc2O[C@@H](C)CCCCO[C@H]1CN(C)C(=O)Nc1ccc(F)cc1,inactive
9,C[C@H]1CN([C@@H](C)CO)C(=O)c2cccc(NS(=O)(=O)c3ccc(Cl)cc3)c2O[C@@H]1CN(C)Cc1ccc(C(F)(F)F)cc1,inactive
10,CC(=O)OC1CC(OC(C)=O)C2(C)C(CC(O)C3(C)C2CCC2(C)C(c4ccoc4)OC(=O)C4OC423)C1(C)C (stereo not given),inactive
11,CN(C)Cc1nc2c([nH]1)c(=O)[nH]c(=O)n2C,active
12,Cc1noc(C)c1NC(=O)N(C)C[C@H]1Oc2ncc(C#CCN(C)C)cc2C(=O)N([C@@H](C)CO)C[C@H]1C,inactive
13,C[C@H]1CN([C@@H](C)CO)C(=O)Cc2cc(NC(=O)CCC(F)(F)F)ccc2O[C@H]1CN(C)Cc1ccc(-c2ccccc2)cc1,active
14,C[C@@H]1CN([C@H](C)CO)C(=O)Cc2cc(NC(=O)Nc3cccc4ccccc34)ccc2O[C@@H]1CN(C)Cc1ccccc1,active
15,COc1cccc(OC)c1OCCNCCO,inactive
16,C[C@@H]1CN([C@H](C)CO)C(=O)c2cccc(NC(=O)C3CCCCC3)c2O[C@@H]1CN(C)Cc1ccc(Oc2ccccc2)cc1,inactive
17,C[C@@H]1CN([C@H](C)CO)C(=O)c2cccc(NC(=O)C3CCCCC3)c2O[C@H]1CN(C)C(=O)Nc1ccc(C(F)(F)F)cc1,inactive
18,COc1ccc2c3c(n(c2c1)C)[C@@H](CO)N(C[C@]13CCN(CC1)Cc1cccc(c1)F)C(=O)Nc1ccc(cc1)F,inactive
19,O=C1c2ccccc2C(=O)c2c(NCCNCCO)ccc(NCCNCCO)c21,active
20,C[C@@H]1CN([C@H](C)CO)C(=O)Cc2cc(NC(=O)C3CCCCC3)ccc2O[C@H]1CN(C)Cc1ccc(-c2ccccc2)cc1,inactive
21,Cc1ccc(S(=O)(=O)Nc2cccc3c2O[C@@H](CN(C)Cc2ccc(Oc4ccccc4)cc2)[C@H](C)CN([C@H](C)CO)C3=O)cc1,inactive
22,C[C@@H]1CCCCO[C@@H](CN(C)Cc2ccc(C(=O)O)cc2)[C@H](C)CN([C@@H](C)CO)C(=O)c2cc(NS(=O)(=O)c3cccs3)ccc2O1,inactive
23,CCS(=O)(=O)N1[C@H](CO)[C@H](c2ccccc2)C12CN(C(=O)CN(C)C)C2,inactive
24,C[C@@H]1CN([C@H](C)CO)C(=O)c2cc(NC(=O)NC3CCCCC3)ccc2O[C@@H](C)CCCCO[C@@H]1CN(C)Cc1ccc2c(c1)OCO2,active
25,C[C@H](CO)N1C[C@H](C)[C@H](CN(C)S(=O)(=O)c2ccc(F)cc2)Oc2cc(C#Cc3ccc(F)cc3)ccc2S1(=O)=O,inactive

row,Compound,cytotoxicity call
1,NCCCC[C@@H](N)C(=O)N[C@@H](Cc1ccc(O)cc1)C(=O)N[C@@H](CCCCN)C(=O)O,inactive
2,O=C1CCCNc2ccc(Cl)cc21,inactive
3,C[C@H]1CN([C@@H](C)CO)C(=O)c2cccc(NC(=O)Nc3ccccc3)c2O[C@@H]1CN(C)Cc1ccc(-c2ccccc2)cc1,inactive
4,CC(C)(C)OC(=O)N1CCNC(=O)C1,inactive
5,COc1ccc(NC(=O)N(C)C[C@H]2Oc3c(NC(=O)c4cnccn4)cccc3C(=O)N([C@H](C)CO)C[C@H]2C)cc1,inactive
6,O=C(C[C@@H]1C=C[C@H](NC(=O)c2cccc(F)c2)[C@H](CO)O1)NCCN1CCCC1,inactive
7,C[C@@H]1CN([C@@H](C)CO)C(=O)c2c(c3ccccc3n2C)-c2ccccc2CO[C@H]1CN(C)Cc1ccc(Cl)c(Cl)c1,inactive
8,C[C@@H]1CN([C@@H](C)CO)C(=O)c2cc(NC(=O)CCCCCC(=O)Nc3ccccc3N)ccc2O[C@H]1CN(C)Cc1ccccc1,active
9,C[C@H](CO)N1C[C@H](C)[C@H](CN(C)C(=O)c2ccncc2)OCCCC[C@H](C)Oc2ccc(NS(=O)(=O)c3ccc(Cl)cc3)cc2C1=O,inactive
10,C[C@@H]1CN([C@@H](C)CO)C(=O)c2cc(NC(=O)Nc3ccc(F)cc3)ccc2O[C@@H]1CN(C)Cc1ccc(-c2ccccc2)cc1,active
11,C[C@H](CO)N1C[C@H](C)[C@H](CN(C)Cc2ccc(-c3ccccc3)cc2)Oc2ccc(NC(=O)C3CCCCC3)cc2C1=O,active
12,C[C@H]1CN([C@@H](C)CO)C(=O)c2cccc(NC(=O)c3nc4ccccc4s3)c2O[C@@H]1CN(C)CC1CCCCC1,inactive
13,C[C@H]1CN([C@@H](C)CO)C(=O)c2c(c3ccccc3n2C)-c2ccccc2CO[C@H]1CN(C)C(=O)Nc1ccc(-c2ccccc2)cc1,active
14,Cn1cnc(=O)c2ccccc21,inactive
15,O=C1O[C@H](c2ccccc2)[C@H](c2ccccc2)N2[C@H]1[C@@H](C(=O)Nc1nc3ccccc3s1)[C@]1(C(=O)Nc3ccc(C#CC4(O)CCCCCC4)cc31)[C@H]2c1ccccc1OCCO,inactive
16,Cc1noc(C)c1S(=O)(=O)Nc1ccc2c(c1)C(=O)N([C@H](C)CO)C[C@@H](C)[C@@H](CN(C)Cc1ccccc1)OCCCC[C@@H](C)O2,inactive
17,C[C@@H]1CCCCO[C@@H](CN(C)Cc2ccc(Cl)c(Cl)c2)[C@@H](C)CN([C@@H](C)CO)C(=O)c2cc(NC(=O)Cc3ccccc3)ccc2O1,inactive
18,CC(C)N1C[C@H](C)[C@@H](CN(C)Cc2ccc(Cl)c(Cl)c2)Oc2c(cccc2-c2nnc(-c3ccncc3)o2)C1=O,inactive
19,COc1ccc(NC(=O)Nc2ccc3c(c2)C(=O)N([C@@H](C)CO)C[C@@H](C)[C@H](CN(C)S(=O)(=O)c2ccccc2)OCCCC[C@@H](C)O3)cc1,inactive
20,C[C@@H]1CN([C@@H](C)CO)C(=O)c2cc(NC(=O)CCCCCC(=O)Nc3ccccc3N)ccc2O[C@@H]1CN(C)Cc1ccc(C(F)(F)F)cc1,inactive
21,COc1ccc(S(=O)(=O)Nc2ccc3c(c2)CC(=O)N([C@H](C)CO)C[C@@H](C)[C@@H](CN(C)Cc2ccc(Oc4ccccc4)cc2)O3)cc1,active
22,C[C@H]1CCCCO[C@@H](CN(C)C(=O)Nc2cccc3ccccc23)[C@@H](C)CN([C@@H](C)CO)C(=O)c2cc(NS(C)(=O)=O)ccc2O1,inactive
23,C[C@H]1CCCCO[C@@H](CN(C)Cc2ccccc2)[C@@H](C)CN([C@@H](C)CO)C(=O)c2cc(NC(=O)Nc3ccc(C(F)(F)F)cc3)ccc2O1,active
24,CCCC(=O)N(CCc1c[nH]c2ccccc12)[C@@H]1CC(C(=O)NCCO)=C[C@H](Oc2c(I)cc(CO)cc2OC)[C@H]1O,inactive
25,COc1ccc(NC(=O)Nc2ccc3c(c2)C(=O)N([C@H](C)CO)C[C@H](C)[C@H](CN(C)Cc2ccncc2)OCCCC[C@@H](C)O3)cc1,inactive
